Measured values: the supplement of paper PMC10849652
About 7,900 targets were measured; listed, in parts, are those with a hit and a random draw of the rest. About 0.6% of all pairs of compound and target were hits. A number with no mark means an inactive call.

Tests used:
Assay in all cases: log2 fold change, soluble protein after heating vs DMSO (PISA); higher = thermal stabilisation; K562 cells, 10 uM, 30 min; active = over 0.2 and 3.5 SD of the protein, either way, in both replicates (recomputed)
saracatinib = compound: CN1CCN(CCOc2cc(OC3CCOCC3)c3c(Nc4c(Cl)ccc5c4OCO5)ncnc3c2)CC1 [saracatinib]
In short: (§1)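 Soluble protein was quantified by TMTpro 16plex LC-MS/MS after channel sums were equalised. It was obtained as the supernatant after 21,000xg for 90 min from pooled aliquots of K562 cells (2×10^6 cells/mL, 10 μM compound, 30 min) heated for 3 min across 48°C-58°C and extracted in PBS with 0.5% NP-40 at 4°C. Thermal stability values are relative to control samples and come from duplicates. They are given as log2 fold changes.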

sotrastaurin = compound: CN1CCN(c2nc(C3=C(c4c[nH]c5ccccc45)C(=O)NC3=O)c3ccccc3n2)CC1 [sotrastaurin]
In short: as §1

alvocidib = compound: CN1CC[C@H](c2c(O)cc(O)c3c(=O)cc(-c4ccccc4Cl)oc23)[C@H](O)C1 [alvocidib]
In short: as §1

Tubastatin A = compound: CN1CCc2c(c3ccccc3n2Cc2ccc(C(=O)NO)cc2)C1 [Tubastatin A]
In short: as §1

[1] = compound: CNC(=O)C1=CC=CC=C1NC2=NC(=NC=C2Cl)NC3=C(C=C(C=C3)N4CCOCC4)OC
In short: as §1

defactinib = compound: CNC(=O)c1ccc(Nc2ncc(C(F)(F)F)c(NCc3nccnc3N(C)S(C)(=O)=O)n2)cc1 [defactinib]
In short: as §1

rucaparib = compound: CNCc1ccc(-c2[nH]c3cc(F)cc4c3c2CCNC4=O)cc1 [rucaparib]
In short: as §1

[2] = compound: CNc1nc(-c2ccc3c(N)n[nH]c3c2)cc(N2C[C@@H](C(=O)NC3CCCCC3)CC[C@H]2C)n1
In short: as §1

encorafenib = compound: COC(=O)N[C@@H](C)CNc1nccc(-c2cn(C(C)C)nc2-c2cc(Cl)cc(NS(C)(=O)=O)c2F)n1 [encorafenib]
In short: as §1

[3] = compound: COC(=O)[C@H](CCSC)NC(=O)C1=C(C=C(C=C1)NC[C@H](CS)N)C2=CC=CC=C2
In short: as §1

[4] = compound: COC1=CC=C(C=C1)CN2C=CC3=C2C=C(C=C3)C(=O)NO
In short: as §1

filanesib = compound: CON(C)C(=O)N1N=C(c2cc(F)ccc2F)S[C@@]1(CCCN)c1ccccc1 [filanesib]
In short: as §1

zotarolimus = compound: CO[C@H]1C[C@@H]2CC[C@@H](C)[C@@](O)(O2)C(=O)C(=O)N2CCCC[C@H]2C(=O)O[C@H]([C@H](C)C[C@@H]2CC[C@H](n3cnnn3)[C@H](OC)C2)CC(=O)[C@H](C)/C=C(\C)[C@@H](O)[C@@H](OC)C(=O)[C@H](C)C[C@H](C)/C=C/C=C/C=C/1C [zotarolimus]
In short: as §1

idasanutlin = compound: COc1cc(C(=O)O)ccc1NC(=O)[C@@H]1N[C@@H](CC(C)(C)C)[C@](C#N)(c2ccc(Cl)cc2F)[C@H]1c1cccc(Cl)c1F [idasanutlin]
In short: as §1

alisertib = compound: COc1cc(Nc2ncc3c(n2)-c2ccc(Cl)cc2C(c2c(F)cccc2OC)=NC3)ccc1C(=O)O [alisertib]
In short: as §1

[5] = compound: COc1cc2nc(-c3cc(F)ccc3O)nc(N[C@@H]3CNC[C@H]3C(C)(C)O)c2cc1OC
In short: as §1

gefitinib = compound: COc1cc2ncnc(Nc3ccc(F)c(Cl)c3)c2cc1OCCCN1CCOCC1 [gefitinib]
In short: as §1

[6] = compound: COc1cccc2cc(-c3nc([C@H]4CC[C@H](C(=O)O)CC4)n4ncnc(N)c34)[nH]c12
In short: as §1

lapatinib = compound: CS(=O)(=O)CCNCc1ccc(-c2ccc3ncnc(Nc4ccc(OCc5cccc(F)c5)c(Cl)c4)c3c2)o1 [lapatinib]
In short: as §1

pictilisib = compound: CS(=O)(=O)N1CCN(Cc2cc3nc(-c4cccc5[nH]ncc45)nc(N4CCOCC4)c3s2)CC1 [pictilisib]
In short: as §1

Chain of UniProt Q8IZ69 (Q8IZ69 whole entry, looked up): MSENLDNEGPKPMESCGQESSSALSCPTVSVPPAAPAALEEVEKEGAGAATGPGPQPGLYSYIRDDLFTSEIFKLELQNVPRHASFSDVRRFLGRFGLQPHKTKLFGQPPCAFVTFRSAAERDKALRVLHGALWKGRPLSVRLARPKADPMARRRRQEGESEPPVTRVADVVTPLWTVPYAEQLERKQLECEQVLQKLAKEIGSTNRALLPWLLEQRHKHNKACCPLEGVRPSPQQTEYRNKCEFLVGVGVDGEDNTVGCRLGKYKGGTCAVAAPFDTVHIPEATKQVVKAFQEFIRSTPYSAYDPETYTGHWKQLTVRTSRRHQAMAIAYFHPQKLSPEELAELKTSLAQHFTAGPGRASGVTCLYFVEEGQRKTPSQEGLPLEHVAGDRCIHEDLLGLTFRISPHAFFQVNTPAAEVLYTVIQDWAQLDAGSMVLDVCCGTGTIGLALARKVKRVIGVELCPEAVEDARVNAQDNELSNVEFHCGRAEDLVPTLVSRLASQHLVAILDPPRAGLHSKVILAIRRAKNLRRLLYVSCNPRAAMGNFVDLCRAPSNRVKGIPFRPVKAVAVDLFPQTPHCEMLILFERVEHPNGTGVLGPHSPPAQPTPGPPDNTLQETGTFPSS
Chain of UniProt Q9Y6I4 (Q9Y6I4 whole entry, looked up): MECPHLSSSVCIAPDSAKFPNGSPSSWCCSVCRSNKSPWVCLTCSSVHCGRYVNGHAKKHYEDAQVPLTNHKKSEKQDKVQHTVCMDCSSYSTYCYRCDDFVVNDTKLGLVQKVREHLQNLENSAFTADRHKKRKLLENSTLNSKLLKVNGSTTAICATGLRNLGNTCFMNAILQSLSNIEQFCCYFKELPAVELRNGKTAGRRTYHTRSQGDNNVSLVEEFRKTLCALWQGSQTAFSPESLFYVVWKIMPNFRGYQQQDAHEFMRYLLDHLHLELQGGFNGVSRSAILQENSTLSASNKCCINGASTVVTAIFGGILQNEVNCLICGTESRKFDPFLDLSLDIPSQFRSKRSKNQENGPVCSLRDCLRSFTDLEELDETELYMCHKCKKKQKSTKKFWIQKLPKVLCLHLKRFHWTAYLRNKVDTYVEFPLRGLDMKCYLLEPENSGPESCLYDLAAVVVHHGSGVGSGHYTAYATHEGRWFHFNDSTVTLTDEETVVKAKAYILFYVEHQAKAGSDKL
Chain of UniProt O75674 (O75674 whole entry, looked up): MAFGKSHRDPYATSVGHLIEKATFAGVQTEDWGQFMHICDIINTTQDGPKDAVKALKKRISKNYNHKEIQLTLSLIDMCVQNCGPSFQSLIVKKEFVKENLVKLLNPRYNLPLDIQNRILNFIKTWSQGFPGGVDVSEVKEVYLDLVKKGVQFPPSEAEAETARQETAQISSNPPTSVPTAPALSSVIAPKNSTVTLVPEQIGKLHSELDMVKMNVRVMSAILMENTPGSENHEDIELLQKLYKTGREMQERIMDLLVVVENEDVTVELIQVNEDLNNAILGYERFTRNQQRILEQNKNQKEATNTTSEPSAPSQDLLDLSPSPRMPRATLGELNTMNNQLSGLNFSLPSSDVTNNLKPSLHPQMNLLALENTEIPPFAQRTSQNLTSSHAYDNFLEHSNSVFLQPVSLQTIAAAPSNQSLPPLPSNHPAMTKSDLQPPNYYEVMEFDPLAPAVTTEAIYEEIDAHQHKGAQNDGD
Chain of UniProt Q14157 (Q14157 whole entry, looked up): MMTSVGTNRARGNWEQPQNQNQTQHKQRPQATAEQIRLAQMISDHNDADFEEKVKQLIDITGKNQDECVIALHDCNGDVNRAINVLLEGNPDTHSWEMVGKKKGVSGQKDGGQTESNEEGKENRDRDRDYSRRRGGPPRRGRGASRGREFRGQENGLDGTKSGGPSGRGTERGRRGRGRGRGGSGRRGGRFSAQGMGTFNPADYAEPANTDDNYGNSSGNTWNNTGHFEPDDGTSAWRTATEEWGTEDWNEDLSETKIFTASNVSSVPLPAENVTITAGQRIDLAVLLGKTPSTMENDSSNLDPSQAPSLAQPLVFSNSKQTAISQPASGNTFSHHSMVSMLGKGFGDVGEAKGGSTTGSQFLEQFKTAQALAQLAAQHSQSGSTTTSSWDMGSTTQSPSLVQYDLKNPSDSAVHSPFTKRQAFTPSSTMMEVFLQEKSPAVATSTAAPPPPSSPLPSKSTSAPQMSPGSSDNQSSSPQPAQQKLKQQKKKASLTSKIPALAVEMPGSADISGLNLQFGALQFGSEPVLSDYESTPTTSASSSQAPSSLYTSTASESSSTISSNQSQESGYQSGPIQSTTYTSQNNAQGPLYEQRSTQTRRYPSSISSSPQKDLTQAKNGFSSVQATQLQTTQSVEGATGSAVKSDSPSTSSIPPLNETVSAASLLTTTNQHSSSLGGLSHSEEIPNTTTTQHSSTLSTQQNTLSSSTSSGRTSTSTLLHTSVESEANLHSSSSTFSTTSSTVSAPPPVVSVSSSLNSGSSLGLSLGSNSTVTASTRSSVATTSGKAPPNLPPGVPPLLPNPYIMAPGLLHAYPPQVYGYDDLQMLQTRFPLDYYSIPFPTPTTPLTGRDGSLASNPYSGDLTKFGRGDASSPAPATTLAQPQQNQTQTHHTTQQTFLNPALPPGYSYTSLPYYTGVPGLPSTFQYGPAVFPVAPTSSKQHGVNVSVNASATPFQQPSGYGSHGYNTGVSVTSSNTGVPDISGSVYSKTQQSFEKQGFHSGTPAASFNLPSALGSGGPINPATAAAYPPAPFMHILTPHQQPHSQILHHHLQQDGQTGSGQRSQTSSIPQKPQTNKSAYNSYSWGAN
Chain of UniProt Q8NCE0 (Q8NCE0 whole entry, looked up): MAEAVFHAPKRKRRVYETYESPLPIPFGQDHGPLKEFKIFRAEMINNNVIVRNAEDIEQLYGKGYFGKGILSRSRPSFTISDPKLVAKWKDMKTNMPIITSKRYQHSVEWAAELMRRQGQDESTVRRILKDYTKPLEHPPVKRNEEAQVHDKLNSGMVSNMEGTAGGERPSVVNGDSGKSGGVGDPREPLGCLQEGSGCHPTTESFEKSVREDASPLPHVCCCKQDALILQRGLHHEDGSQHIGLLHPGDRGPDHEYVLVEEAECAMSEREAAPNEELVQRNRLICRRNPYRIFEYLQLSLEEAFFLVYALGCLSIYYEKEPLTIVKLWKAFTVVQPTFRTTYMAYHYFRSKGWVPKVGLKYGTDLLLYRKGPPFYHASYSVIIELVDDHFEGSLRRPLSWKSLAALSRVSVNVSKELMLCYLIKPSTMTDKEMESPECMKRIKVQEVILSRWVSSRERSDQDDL
Chain of UniProt Q9Y5L0 (Q9Y5L0 whole entry, looked up): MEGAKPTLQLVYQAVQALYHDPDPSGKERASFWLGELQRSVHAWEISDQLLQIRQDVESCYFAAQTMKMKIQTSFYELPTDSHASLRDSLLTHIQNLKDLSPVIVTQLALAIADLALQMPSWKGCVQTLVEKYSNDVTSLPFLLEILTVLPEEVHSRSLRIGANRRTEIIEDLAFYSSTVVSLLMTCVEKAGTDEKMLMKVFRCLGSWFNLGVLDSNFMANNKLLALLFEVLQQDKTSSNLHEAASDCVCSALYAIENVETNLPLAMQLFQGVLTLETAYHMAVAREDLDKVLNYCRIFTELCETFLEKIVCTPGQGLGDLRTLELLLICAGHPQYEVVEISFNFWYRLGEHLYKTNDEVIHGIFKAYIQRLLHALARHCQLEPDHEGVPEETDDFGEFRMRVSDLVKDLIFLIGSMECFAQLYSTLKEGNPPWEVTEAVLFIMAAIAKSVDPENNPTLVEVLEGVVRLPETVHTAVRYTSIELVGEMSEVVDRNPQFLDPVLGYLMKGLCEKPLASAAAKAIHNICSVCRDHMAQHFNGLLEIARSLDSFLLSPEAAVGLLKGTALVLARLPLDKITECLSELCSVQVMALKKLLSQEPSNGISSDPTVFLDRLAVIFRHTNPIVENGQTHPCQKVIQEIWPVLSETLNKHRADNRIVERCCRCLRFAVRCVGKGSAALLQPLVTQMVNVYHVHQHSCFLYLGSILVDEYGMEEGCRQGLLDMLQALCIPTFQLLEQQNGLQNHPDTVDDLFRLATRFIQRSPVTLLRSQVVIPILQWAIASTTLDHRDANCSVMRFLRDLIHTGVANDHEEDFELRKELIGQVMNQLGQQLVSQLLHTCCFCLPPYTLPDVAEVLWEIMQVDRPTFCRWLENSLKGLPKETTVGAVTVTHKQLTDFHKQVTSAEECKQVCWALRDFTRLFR
Chain of UniProt Q96K49 (Q96K49 whole entry, looked up): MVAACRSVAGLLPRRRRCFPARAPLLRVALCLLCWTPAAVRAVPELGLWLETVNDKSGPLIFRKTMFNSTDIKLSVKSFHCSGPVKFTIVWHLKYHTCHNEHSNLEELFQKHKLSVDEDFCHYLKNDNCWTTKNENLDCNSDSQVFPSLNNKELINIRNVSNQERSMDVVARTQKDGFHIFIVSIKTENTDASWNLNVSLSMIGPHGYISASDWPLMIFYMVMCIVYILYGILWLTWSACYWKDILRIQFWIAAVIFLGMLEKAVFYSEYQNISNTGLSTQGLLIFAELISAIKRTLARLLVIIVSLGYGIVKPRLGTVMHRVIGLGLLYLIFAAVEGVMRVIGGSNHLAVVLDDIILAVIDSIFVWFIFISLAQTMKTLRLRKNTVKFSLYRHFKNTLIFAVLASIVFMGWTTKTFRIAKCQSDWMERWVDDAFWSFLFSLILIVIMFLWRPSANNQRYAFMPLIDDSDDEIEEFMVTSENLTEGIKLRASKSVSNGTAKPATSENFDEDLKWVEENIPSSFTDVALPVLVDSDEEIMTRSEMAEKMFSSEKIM
Chain of UniProt P02585 (P02585 whole entry, looked up): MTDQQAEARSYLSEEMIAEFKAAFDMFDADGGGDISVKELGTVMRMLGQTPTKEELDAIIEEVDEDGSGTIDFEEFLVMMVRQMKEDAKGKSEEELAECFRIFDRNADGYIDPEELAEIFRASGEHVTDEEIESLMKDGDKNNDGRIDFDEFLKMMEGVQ
Chain of UniProt Q9UDW1 (Q9UDW1 whole entry, looked up): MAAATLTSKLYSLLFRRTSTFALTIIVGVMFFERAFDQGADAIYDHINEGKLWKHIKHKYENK

| Target | log2 fold change (saracatinib) | log2 fold change (sotrastaurin) | log2 fold change (alvocidib) | log2 fold change (Tubastatin A) | log2 fold change [1] | log2 fold change (defactinib) | log2 fold change (rucaparib) | log2 fold change [2] | log2 fold change (encorafenib) | log2 fold change [3] | log2 fold change [4] | log2 fold change (filanesib) | log2 fold change (zotarolimus) | log2 fold change (idasanutlin) | log2 fold change (alisertib) | log2 fold change [5] | log2 fold change (gefitinib) | log2 fold change [6] | log2 fold change (lapatinib) | log2 fold change (pictilisib) |
| --- | --- | --- | --- | --- | --- | --- | --- | --- | --- | --- | --- | --- | --- | --- | --- | --- | --- | --- | --- | --- |
| TOM1L1 (UniProt O75674) | -0.003 | 0.019 | -0.046 | -0.066 | -0.043 | -0.042 | -0.02 | -0.026 | -0.042 | -0.041 | -0.006 | 0.06 | 0.008 | -0.142 | -0.073 | 0.061 | 0.056 | -0.051 | -0.007 | -0.076 |
| UBAP2L isoform 5 (UniProt Q14157) | 0.017 | 0.013 | 0.038 | -0.006 | -0.096 | 0.009 | 0.018 | -0.006 | -0.018 | 0.015 | -0.026 | -0.014 | -0.03 | -0.047 | -0.034 | 0 | -0.019 | 0.012 | 0 | -0.015 |
| TMEM87B (UniProt Q96K49) | -0.072 | 0.013 | -0.046 | -0.099 | -0.019 | 0.044 | -0.016 | -0.123 | 0.03 | 0.149 | -0.064 | -0.046 | -0.108 | -0.05 | -0.133 | -0.002 | 0.063 | 0.036 | 0.026 | 0.055 |
| TRMT2A (UniProt Q8IZ69) | -0.011 | -0.076 | -0.045 | -0.005 | -0.049 | -0.031 | 0.084 | 0.094 | 0.056 | -0.094 | -0.322 (active) | 0.061 | 0.016 | 0.04 | -0.051 | -0.158 | -0.006 | -0.071 | 0.016 | -0.096 |
| UBA1 (UniProt P22314) | -0.048 | -0.17 | -0.127 | -0.052 | 0.015 | -0.058 | -0.019 | 0.055 | 0.149 | -0.057 | 0.029 | -0.077 | -0.021 | -0.014 | 0.05 | 0.047 | 0.05 | -0.053 | -0.06 | -0.019 |
| WDR61 (UniProt Q9GZS3) | -0.011 | 0.064 | -0.051 | -0.011 | -0.005 | -0.012 | -0.012 | -0.007 | -0.028 | 0.031 | -0.121 | -0.031 | 0.008 | -0.05 | -0.082 | 0.14 | -0.035 | 0.065 | -0.104 | 0.042 |
| TNPO3 (UniProt Q9Y5L0) | 0.034 | -0.075 | -0.114 | -0.03 | -0.011 | -0.067 | 0 | -0.013 | 0.032 | -0.003 | 0.053 | -0.094 | 0.036 | -0.074 | -0.064 | -0.035 | -0.012 | -0.004 | -0.035 | 0.077 |
| USP3 (UniProt Q9Y6I4) | 0.16 | 0.074 | -0.288 | -0.181 | -0.118 | -0.205 | 0.042 | 0.155 | -0.008 | -0.092 | 0.131 | -0.246 | 0.009 | -0.039 | 0.085 | -0.201 | -0.007 | -0.014 | 0.053 | 0.027 |
| TNNC2 (UniProt P02585) | 0.007 | 0.095 | -0.009 | -0.139 | -0.035 | 0.012 | -0.025 | -0.056 | -0.049 | 0.037 | -0.037 | 0.038 | -0.006 | 0.007 | -0.172 | 0.014 | 0.008 | 0.045 | -0.027 | 0.025 |
| U2AF2 (UniProt P26368) | 0.022 | 0.056 | -0.038 | -0.007 | -0.181 | -0.035 | 0.163 | -0.037 | -0.037 | 0.001 | 0.038 | 0.071 | 0.018 | 0.042 | -0.089 | 0.014 | 0.028 | 0.074 | -0.013 | 0.013 |
| UQCR10 (UniProt Q9UDW1) | 0.001 | 0.121 | -0.024 | -0.103 | 0.018 | 0.039 | -0.063 | 0.018 | 0.001 | -0.031 | -0.084 | -0.05 | -0.02 | 0.031 | -0.005 | 0.037 | -0.028 | 0.022 | -0.038 | -0.063 |
| WDR47 (UniProt O94967) | -0.019 | -0.008 | -0.002 | 0.039 | 0.035 | 0.052 | -0.071 | -0.041 | 0.045 | -0.087 | 0.057 | -0.014 | -0.006 | -0.071 | 0.21 | -0.029 | -0.001 | 0.061 | -0.007 | 0.077 |
| UBE2J1 (UniProt Q9Y385) | 0.019 | -0.016 | -0.073 | 0.26 | -0.046 | -0.133 | 0.048 | 0.204 | 0.001 | 0.035 | -0.209 | 0.119 | 0.046 | -0.12 | -0.259 | 0.232 | -0.035 | 0.241 | -0.064 | -0.081 |
| TSEN2 (UniProt Q8NCE0) | -0.014 | -0.186 | -0.044 | -0.024 | -0.042 | -0.009 | 0.007 | -0.005 | -0.068 | -0.049 | 0.018 | 0.043 | 0 | -0.065 | -0.075 | 0.077 | 0.028 | 0.114 | -0.015 | 0.013 |
| TRAPPC13 isoform 5 (UniProt A5PLN9) | 0.045 | -0.061 | -0.029 | 0.026 | 0.04 | -0.051 | 0.072 | -0.045 | 0.217 | -0.099 | 0.094 | 0.052 | 0.045 | -0.016 | -0.123 | 0.009 | 0.005 | -0.046 | 0.116 | 0.015 |
| USP24 (UniProt Q9UPU5) | 0.033 | 0.092 | -0.061 | -0.143 | 0.034 | -0.079 | -0.03 | 0.278 | 0.048 | -0.034 | -0.03 | -0.179 | 0.397 (active) | -0.342 (active) | -0.008 | 0.116 | 0.099 | 0.385 (active) | 0.019 | 0.258 |
